Measured values from PubChem BioAssay AID431 (Sanford-Burnham Center for Chemical Genomics, 2006).
Among all 63,000 compounds or so, about 1,100 (1.7%) were called active. The entries come from a sample that favours actives as a whole. Potency and affinity values are given separately. Values without a mark were called inactive.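 Rule for the calls: active = compounds whose percent cytotoxicity in the single-dose primary screen, scaled between solvent and toxic-drug controls, exceeds 50; inactive = the rest.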

Experiment: cytotoxicity in KRAS-transformed pancreatic duct cells, primary screen, cell-based, fluorescence, HTS (AID 431);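 note: 0% = DMSO solvent wells and 100% = doxorubicin-treated wells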
Details: HPDE-C7K KRASV12 cells, Alamar Blue viability, 48 h; at 10 µM; stronger effect = higher value
For `COc1cccc(-c2nnc(NC(=O)c3ccc(S(=O)(=O)N4CCOCC4)cc3)o2)c1`, the cytotoxicity was 1%.
`O=C(CN(Cc1ccco1)S(=O)(=O)c1cccs1)Nc1ccccc1C(F)(F)F` gave a cytotoxicity of -23.6%.
For `Cc1cccc(C2CC(c3ccccc3)Nc3ncnn32)c1` (stereo not given), the cytotoxicity was 0%.
`O=C(CCn1c(=O)c2sccc2n(CC(=O)OCc2ccccc2)c1=O)NCc1ccco1` gave a cytotoxicity of -12.9%.
`N#Cc1c(NCCCO)nc(-c2ccccc2)c2c1CCCC2` showed a cytotoxicity of 20.2%.
For `CCc1ccc(OCC(=O)NCc2ccco2)c(Br)c1`, the cytotoxicity was -5.8%.
With `CCn1c(=O)c(C(=O)NCCCO)c(O)c2ccccc21` the cytotoxicity was 70.7% (active).
With `Fc1cccc(Cl)c1CSc1nnnn1-c1ccc2c(c1)OCO2` the cytotoxicity was 51.7% (active).
In the case of `N#CCCCSc1nnc(-c2ccc(Cl)cc2)n1-c1ccccc1`, the cytotoxicity is reported as -16.4%.
With `CCc1ccc(Cn2nnc(C(=O)Nc3cccc(C)c3)c2N)cc1` the cytotoxicity was -0.7%.
In the case of `CN1CCN(C(=O)c2cc3c(n(-c4ccccc4)c2=O)CC(C)(C)CC3=O)CC1`, the cytotoxicity is reported as -5%.
`COC(=O)c1ccccc1NC(=O)c1ccc(COc2ccccc2)o1` showed a cytotoxicity of 10.5%.
With `Cc1cc(NCCCN)nc(-c2ccccc2O)n1` the cytotoxicity was 22.2%.
Work on `N#Cc1cccc2cnccc12` yielded a cytotoxicity of -3.3%.
With `COc1ccc(C2CC(c3cc(Br)ccc3F)n3nnnc3N2)cc1` (stereo not given) the cytotoxicity was 1.9%.
`O=C(Nc1ccccc1C(=O)N1CCCC1)c1cccc(S(=O)(=O)N2CCCCCC2)c1` gave a cytotoxicity of -4.2%.
For `CN(c1ccccc1)S(=O)(=O)c1ccc(C(=O)Nc2nnc(-c3ccc(F)cc3)o2)cc1`, the cytotoxicity was 62.8% (active).
Compound `O=C(O)c1ccc2cccc(Cl)c2c1O` has a cytotoxicity of 24.3%.
In the case of `OCCN1CCN(C(c2cccs2)c2ccc3cccnc3c2O)CC1` (stereo not given), the cytotoxicity is reported as 83.8% (active).
With `COC(=O)c1sc(Nc2ccccc2)nc1C` the cytotoxicity was 0.2%.
`CCOc1ccccc1NC(=O)CN(c1cc(C)cc(C)c1)S(=O)(=O)c1c(C)noc1C` gave a cytotoxicity of -9.2%.
Compound `COc1ccc(OC)c(C2C=C(c3ccc(C)c(C)c3)Nc3nnnn32)c1` (stereo not given) has a cytotoxicity of 6%.
In the case of `CCCCN(CCCC)S(=O)(=O)c1ccc(C(=O)Nc2nnc(CSC)o2)cc1`, the cytotoxicity is reported as 70.1% (active).
For `Cn1c(NCCCO)nc2c(c1=O)C1(CCCCC1)Cc1ccccc1-2`, the cytotoxicity was 51.9% (active).
`CCOC(=O)C1CCN(c2nc3ccccc3nc2C(C#N)C(=O)OC(C)COC)CC1` (stereo not given) showed a cytotoxicity of 6.6%.
With `COC(=O)Cc1cc(=O)n(-c2nc3ccccc3[nH]2)[nH]1` the cytotoxicity was 4.2%.
For `Cc1ccc(C(=O)Nc2cccc(C(=O)NCc3ccco3)c2)cc1`, the cytotoxicity was 66.2% (active).
In the case of `O=C(CN(C1CCCCC1)S(=O)(=O)c1ccccc1)NCc1cccnc1`, the cytotoxicity is reported as 73.1% (active).
With `CSc1ccc(-c2nnn(Cc3ccccn3)n2)cc1` the cytotoxicity was -1.2%.
With `COc1ccc(-c2nnc(NC(=O)c3ccc(S(=O)(=O)N4COCC4(C)C)cc3)o2)cc1` the cytotoxicity was 14.3%.
With `CN1/C(=C\P(=O)(N(C)C)N(C)C)C(C)(C)c2ccccc21` the cytotoxicity was -1.6%.
Compound `CN1CCN(C2=C(Cl)C(=O)N(C3CCCCC3)C2=O)CC1` has a cytotoxicity of 3%.
`COc1ccc(-c2csc(NC(C)=O)n2)cc1OC` gave a cytotoxicity of 10.2%.
With `Cc1cc(C)c(C#N)c(N2CCCC(C(N)=O)C2)n1` (stereo not given) the cytotoxicity was -4.9%.
In the case of `Cc1cc2cc(CNC(=O)c3ccc4c(c3)OCO4)ccc2[nH]1`, the cytotoxicity is reported as 15.6%.
In the case of `O=C(c1ccco1)N1C2C=CC(C2)C1(C(F)(F)F)C(F)(F)F` (stereo not given), the cytotoxicity is reported as 0.4%.
`CCOc1cccc(-c2nc3cc(C)ccc3o2)c1` gave a cytotoxicity of -4.3%.
`CCNc1ccc2c(Cl)cc(=O)oc2c1` gave a cytotoxicity of 6.3%.
`O=c1[nH]c(Nc2ccccc2)cc2ccccc12` gave a cytotoxicity of 0.6%.
For `COc1ccccc1N=c1oc2cc(O)ccc2cc1C(=O)NCC1CCCO1` (stereo not given), the cytotoxicity was 7%.
Compound `COc1ccc(C(=O)Nc2nc(-c3cccs3)cs2)cc1` has a cytotoxicity of 38%.
Compound `Cn1c(COc2ccccc2)nnc1SCC(=O)Nc1ccc2c(c1)OCO2` has a cytotoxicity of 9.4%.
In the case of `COc1cccc(N2CCN(CC(=O)c3c[nH]c4ccc(OC)cc34)CC2C)c1` (stereo not given), the cytotoxicity is reported as 17.4%.
`CCN1CCN(CC(=O)n2c3c(c4ccccc42)CC(C)CC3)CC1` (stereo not given) showed a cytotoxicity of 16.2%.
`CCOC(=O)c1cccc(NC(=O)CSc2nc3ccccc3c(=O)n2CC)c1` gave a cytotoxicity of -11.5%.
`O=C(O)c1cc(NCc2c(F)cccc2Cl)ccc1N1CCOCC1` showed a cytotoxicity of -14.3%.
For `Fc1ccc(-c2cc3nc(-c4ccccc4)cc(N4CCN(CCN5CCOCC5)CC4)n3n2)cc1`, the cytotoxicity was 44.9%.
In the case of `CSCc1nnc(NC(=O)c2ccc(S(=O)(=O)N(CC(C)C)CC(C)C)cc2)o1`, the cytotoxicity is reported as 57.2% (active).
`CC(C)CC(NC(=O)C1CCC(C)CC1)C(=O)Nc1ccccn1` (stereo not given) gave a cytotoxicity of -19.7%.
For `COc1ccc(-c2nnc(Nc3nc4c(OC)cccc4s3)o2)cc1`, the cytotoxicity was 59.3% (active).
In the case of `Cc1ccc(NC(=O)c2cnn(-c3ccccc3)c2NC(=O)c2ccco2)cc1C`, the cytotoxicity is reported as -1.9%.
`CCC(C)C(=O)Nc1c2c(nc3c1CCC3)CCCC2` (stereo not given) gave a cytotoxicity of -5.8%.
`COC(=O)c1ccc2c(=O)n(CCCCCC(=O)NCc3ccccn3)c(=O)[nH]c2c1` gave a cytotoxicity of 2.9%.
Work on `Cc1cc(NC(=O)c2cc(-c3cccnc3)nc3c(C)c(C)ccc23)no1` yielded a cytotoxicity of 8.8%.
Work on `Nc1c(C(=O)NCC2CCCO2)c2nc3ccccc3nc2n1-c1ccccc1` (stereo not given) yielded a cytotoxicity of 10.6%.
Work on `COc1ccc(-c2nc(N)ncc2-c2csc(C)n2)c(O)c1` yielded a cytotoxicity of -17.5%.
Compound `CCc1nnc(NC(=O)c2ccc(S(=O)(=O)N(CC(C)C)CC(C)C)cc2)o1` has a cytotoxicity of 47.6%.
Work on `CC1Cn2c(nnc2-c2ccc(F)cc2)S1` (stereo not given) yielded a cytotoxicity of 11.1%.
For `O=C(Nc1ccc(N2CCN(C(=O)c3ccco3)CC2)c(Cl)c1)c1c(F)c(F)c(F)c(F)c1F`, the cytotoxicity was 103% (active).
`Clc1ccc(-n2cnnn2)cc1` showed a cytotoxicity of -0.1%.
`Cn1cccc1C(C(=O)NC1CCCCC1)N(C(=O)Cc1cccs1)C1CC1` (stereo not given) showed a cytotoxicity of -22.4%.
For `CN1CCCC(OC(=O)c2cc(Cl)ccc2Cl)C1` (stereo not given), the cytotoxicity was -23.9%.
For `O=C1NCCCC2c3c(cc(Br)c(O)c3Br)OC12N1CCOCC1` (stereo not given), the cytotoxicity was -3.5%.
Work on `COc1ccc(-c2noc(CCC(N)=O)n2)cc1OC` yielded a cytotoxicity of 7.2%.
For `COc1ccc(C(=O)c2ccc(N(C)C)cc2)c(OC)c1`, the cytotoxicity was 56.3% (active).
Work on `COc1ccc2cc(CN(Cc3ccco3)Cc3nnnn3C3CCCCC3)c(=O)[nH]c2c1` yielded a cytotoxicity of 22.4%.
Compound `C/C=C/c1ccc(Oc2nnnn2-c2ccc(C(N)=O)cc2)c(OC)c1` has a cytotoxicity of 1%.
Work on `COc1cc(C)c(C(C)C)cc1S(=O)(=O)N1CCN(C)CC1` yielded a cytotoxicity of -21.8%.
`CC(C)(C)c1cc(C(=S)N2CCN(CCO)CC2)cc(C(C)(C)C)c1O` gave a cytotoxicity of -13.9%.
`O=C(CSCc1ccco1)c1cccs1` showed a cytotoxicity of -15.8%.
For `Cc1[nH]nc(-c2ccc(O)cc2O)c1-c1ccc(Cl)cc1`, the cytotoxicity was 53.9% (active).
For `CCc1cc(C(=O)Cc2ccc(F)cc2)c(O)cc1O`, the cytotoxicity was 50.9% (active).
For `CCCCN(CC)S(=O)(=O)c1ccc(C(=O)Nc2nnc(-c3ccccc3Cl)o2)cc1`, the cytotoxicity was 58.3% (active).
For `Cc1[nH]c2ccc(-c3nnc(SCC(=O)N4CCCc5ccccc54)o3)cc2c1C`, the cytotoxicity was 2.9%.
With `CCc1nnc(NC(=O)CSc2nnc(COc3ccccc3)n2-c2ccc(C)cc2)s1` the cytotoxicity was 2.3%.
For `COC(=O)c1c(NC(=O)c2ccoc2C)sc2c1CCC2`, the cytotoxicity was -18%.
`Cc1ccc2cc3c(N)c(C(=O)N4CCOCC4)sc3nc2c1` gave a cytotoxicity of -10.3%.
`CCOC(=O)c1sc2nc(NC(=O)C(C)(C)C)sc2c1C` gave a cytotoxicity of 2.1%.
In the case of `O=c1/c(=C\c2cccnc2)sc2nc3ccccc3n12`, the cytotoxicity is reported as -13.6%.
`N#CC1=C2SCN(c3ccc(F)cc3)CN2C(=O)CC1c1cccc(F)c1` (stereo not given) showed a cytotoxicity of 1.2%.
For `COc1ccc(-c2noc(C)c2-c2ccc3ccccc3n2)c(O)c1`, the cytotoxicity was 54.3% (active).
Compound `CCCN1Cc2cccc(C(=O)Nc3cc(OC)cc(OC)c3)c2C1=O` has a cytotoxicity of 16.6%.
With `COc1ccc(C(=O)c2ccc(N3CCOCC3)cc2)c(OC)c1` the cytotoxicity was 4.5%.
`CC1CCc2nc(NC(=O)CN3CCOCC3)sc2C1` (stereo not given) showed a cytotoxicity of -3.7%.
With `Cn1c(C(=O)Nc2ccc3c(c2)OCCO3)cc2c(=O)n(C)c3ccccc3c21` the cytotoxicity was 48.6%.
With `O=C(c1ccco1)N1CCN(c2nc(C3CC3)nc3sc4c(c23)CCCC4)CC1` the cytotoxicity was 50.9% (active).
Work on `CC1CCCCN1C(=O)CSc1nc(C2CC2)nc2c1cnn2-c1ccccc1` (stereo not given) yielded a cytotoxicity of 1.1%.
Compound `COc1ccc(CCNC(=O)c2ccncc2)cc1OC` has a cytotoxicity of -13.2%.
`CCCC(C(=O)NC1CCCC1)N(C(=O)Cn1nnc(-c2ccc(C)o2)n1)C1CCCC1` (stereo not given) gave a cytotoxicity of -0.4%.
In the case of `COc1cc(-c2c(C#N)c(N)nc3c2c(C)nn3-c2ccc(C)c(C)c2)cc(OC)c1OC`, the cytotoxicity is reported as 57.8% (active).
`Cc1ccc(OCCn2c(C)c(/C=N/n3cnnc3)c3ccccc32)cc1` showed a cytotoxicity of 41.7%.
`CCc1cc(C)cc(OCCNC(=O)c2ncn[nH]2)c1` gave a cytotoxicity of 30%.
`CCOC(=O)C1CCCN(C(=O)c2ccc3c(c2)NC(=O)C(N2CCOCC2)S3)C1` (stereo not given) gave a cytotoxicity of -2.6%.
For `O=C1c2ccccc2-c2onc3ccc(NCc4ccco4)c1c23`, the cytotoxicity was 51.6% (active).
In the case of `CCOC(=O)c1cc(NC(=O)c2ccoc2C)cc(C(=O)OCC)c1`, the cytotoxicity is reported as 15.5%.
With `CCOC(=O)c1c(NC(=O)c2cccs2)sc(C)c1CC` the cytotoxicity was 2.4%.
With `Cc1ccc2c(c1)NC(=O)C(CC(=O)NCCCN1CCCC1=O)O2` (stereo not given) the cytotoxicity was -1%.
Work on `COc1cc(Cl)c(C)cc1NC(=O)CSc1nc2ccccc2o1` yielded a cytotoxicity of -5.2%.
Work on `CC(=O)c1cc2c(cc1NS(=O)(=O)c1ccc3c(c1)OCCO3)OCO2` yielded a cytotoxicity of 37.2%.
Work on `O=C(Oc1cccc2cccnc12)c1cccc(-n2cnnn2)c1` yielded a cytotoxicity of 23.3%.
`Cc1cccc(Nc2ccccc2C(=O)O)c1C` gave a cytotoxicity of 6%.
`Cn1c(NCc2ccccc2)nc2c1c(=O)n(Cc1ccccc1)c(=O)n2C` gave a cytotoxicity of -0.5%.
Compound `CCOc1ccc(N2CCCCn3c2nc2c3c(=O)[nH]c(=O)n2C)cc1` has a cytotoxicity of -9%.
Compound `Cc1oc(-c2ccc(F)cc2)cc1-c1nn2c(-c3ccco3)nnc2s1` has a cytotoxicity of -11.2%.
Work on `CC(=O)Nc1ccc(OC(F)(F)C(F)C(F)(F)F)c(NC(C)=O)c1` (stereo not given) yielded a cytotoxicity of -5.3%.
